According to PubChem BioAssay (NCATS):
Inconclusive results are not listed. The source made the active and inactive calls. Unless noted, the call rests on the fitted dose curve; in most records, active means well fitted curve in the direction sought with a large enough effect; inconclusive means small, poorly fitted or top-dose-only effect, or another doubt; inactive means no such curve, though single readings can be large; an effect the other way counts as inactive or inconclusive.

Legend:
[1] = Confirmation and Secondary Assay for Modulators of Hemoglobin Beta Chain Splicing at IVS2 654 locus (AID 910);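 further: per-well total GFP intensity by laser scanning cytometry after 2-day treatment; % of control where 0% means no effect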
How it was run: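 HeLa cells stably carrying EGFP interrupted by mutant beta-globin IVS2-654 intron (CMV-driven) were treated with compound for 2 days at 37C; corrected splicing was scored as total peak GFP intensity per well (488 nm excitation, 500-520 nm emission).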

[2] = Confirmation and Secondary Assay for Modulators of Hemoglobin Beta Chain Splicing at IVS2 705 locus (AID 930);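 further: HeLa cells stably expressing the EGFP-705 splicing reporter; % of control where 0% means no effect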
How it was run: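 Restored EGFP fluorescence after 2-day compound exposure reports splicing correction in IVS2-705 EGFP reporter HeLa cells; positive control was 500 nM splice-blocking PNA oligo. Signal measured as well total peak GFP intensity (488 nm excitation).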

[3] = qHTS Assay for Lipid Storage Modulators (AID 1519; calls by dose curve; on activity change, negative = inhibition: on the % scale 0 is the no-effect control and ±100 the full control effect); conditions: Drosophila S3 cells, BODIPY lipid droplet/cell ratio, laser cytometry, cells loaded with oleic acid; for activity change, negative = inhibition: at 57.5 µM (top of the series)
How it was run: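 Cells seeded at 5,000 per well were treated with compounds over a concentration series and loaded with oleic acid (400 uM, as added). Lipid droplet fluorescence (488 nm excitation, 500-530 nm channel) was read by laser-scanning cytometry and normalized to 20 uM Triacsin C.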

[4] = target: Ubiquitin carboxyl-terminal hydrolase 1 (Homo sapiens) (UniProt O94782); assay: Inhibitors of USP1/UAF1: Pilot qHTS (AID 504865);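 further: rhodamine fluorescence freed from ubiquitin-rhodamine substrate followed over time; top concentration of the series differs between compounds; on the % scale 0 is the no-effect control and ±100 the full control effect; nearly all actives have a fitted effect of over 35% in size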
Chain of Ubiquitin carboxyl-terminal hydrolase 1 (Homo sapiens) (O94782 whole entry, looked up): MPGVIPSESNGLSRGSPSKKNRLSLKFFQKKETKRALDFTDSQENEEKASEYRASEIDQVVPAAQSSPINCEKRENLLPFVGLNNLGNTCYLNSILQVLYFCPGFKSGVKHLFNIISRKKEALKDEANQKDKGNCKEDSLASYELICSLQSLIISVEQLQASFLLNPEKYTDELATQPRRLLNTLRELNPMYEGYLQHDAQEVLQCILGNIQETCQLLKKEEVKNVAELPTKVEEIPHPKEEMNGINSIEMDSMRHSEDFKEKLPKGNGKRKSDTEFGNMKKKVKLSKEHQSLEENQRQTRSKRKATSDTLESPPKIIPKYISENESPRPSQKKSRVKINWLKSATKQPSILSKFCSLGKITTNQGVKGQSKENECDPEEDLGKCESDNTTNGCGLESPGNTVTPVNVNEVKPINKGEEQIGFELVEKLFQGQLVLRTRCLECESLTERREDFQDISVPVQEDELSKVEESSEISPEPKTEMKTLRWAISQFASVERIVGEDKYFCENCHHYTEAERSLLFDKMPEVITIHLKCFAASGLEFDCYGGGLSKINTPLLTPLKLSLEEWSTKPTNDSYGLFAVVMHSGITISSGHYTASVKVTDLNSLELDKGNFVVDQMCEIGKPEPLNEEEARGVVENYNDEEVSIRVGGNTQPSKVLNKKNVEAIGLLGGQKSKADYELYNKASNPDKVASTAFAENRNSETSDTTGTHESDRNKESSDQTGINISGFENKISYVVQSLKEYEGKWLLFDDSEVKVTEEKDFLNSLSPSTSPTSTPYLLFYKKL
How it was run: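 1nM USP1/UAF1 + cpd, 15 min RT; start w/ Ub-Rho 150nM final; kinetic FL 480/540 nm, 6 reads q60 s. Buffer 50mM HEPES pH 7.8, 0.5mM EDTA, 1mM TCEP, 0.01% Tween-20, 0.1 mg/ml BSA.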

[5] = target: Cytochrome P450 3A4 (Homo sapiens) (UniProt P08684); assay: qHTS Assay for Inhibitors and Substrates of Cytochrome P450 3A4 (AID 884); further: nearly all actives have a fitted effect of over 50% in size; further: potency means the concentration at half of the fitted maximal effect; on activity change, negative = inhibition: on the % scale 0 is the no-effect control and ±100 the full control effect
Chain of Cytochrome P450 3A4 (Homo sapiens) (P08684 whole entry, looked up): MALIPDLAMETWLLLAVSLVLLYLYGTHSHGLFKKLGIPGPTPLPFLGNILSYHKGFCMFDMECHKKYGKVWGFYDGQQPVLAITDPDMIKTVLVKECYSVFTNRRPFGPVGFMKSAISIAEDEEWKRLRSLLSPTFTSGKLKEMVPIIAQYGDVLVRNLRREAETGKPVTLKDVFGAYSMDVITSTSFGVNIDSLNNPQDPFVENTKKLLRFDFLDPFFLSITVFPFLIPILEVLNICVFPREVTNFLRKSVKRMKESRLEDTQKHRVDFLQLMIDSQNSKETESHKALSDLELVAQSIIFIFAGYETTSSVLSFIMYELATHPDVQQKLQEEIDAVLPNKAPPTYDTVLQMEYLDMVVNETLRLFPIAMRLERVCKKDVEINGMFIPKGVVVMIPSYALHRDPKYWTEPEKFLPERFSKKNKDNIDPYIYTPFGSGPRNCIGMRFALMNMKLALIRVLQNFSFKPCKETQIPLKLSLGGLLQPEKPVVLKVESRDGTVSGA
How it was run: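 Luminescent readout of luciferin produced by CYP3A4 (20 nM) dealkylation of Luciferin-PPXE, 25 uM (its KM). NADPH-driven reaction ran 60 min at RT after 10 min compound preincubation; data scaled to 57 uM ketoconazole as 100% inhibition.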

[6] = target: Cytochrome P450 3A4 (Homo sapiens) (UniProt P08684); assay: qHTS Assay for Activators of Cytochrome P450 3A4 (AID 885); further: nearly all actives have a fitted effect of over 65% in size
How it was run: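 Human CYP3A4 dealkylates Luciferin-PPXE to luciferin, which luciferase detection converts to light. Substrate was at its KM (25uM), buffer 200mM KPO4, reaction 60 min at RT.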

[7] = measured here: cell count channel max response
[8] = measured here: lipid channel max response

SMILES	Potency [1]	Potency [2]	activity change, negative = inhibition [3]	max response [3, 7] [%]	max response [3, 8] [%]	Potency [4]	Potency [5]	Potency [6]
CC1(C)OC2CC3C4CC(F)C5=CC(=O)CC[C@@]5(C)C4C(O)C[C@@]3(C)[C@]2(C(=O)CO)O1 (some centres undefined)	inactive	inactive	4.43% (inactive)	7.91	15.6	inactive	–	–
C/C=C(\C)C(=O)OC1c2c(ccc3ccc(=O)oc23)OC(C)(C)C1OC(C)=O (centres undefined)	inactive	inactive	-20.9% (inactive)	-0.795	-21.2	–	25.1 µM (active)	inactive
CC12CCC3c4ccc(OCc5ccccc5)cc4CCC3C1CC(O)C2O (centres undefined)	inactive	inactive	3.93% (inactive)	2.78	8.16	–	inactive	–
CNC(CC(=O)O)C(=O)O (centres undefined)	inactive	inactive	0.835% (inactive)	10.8	11.7	–	inactive	–
CC(=O)OC1CC2C(C)(C)C(O)CC[C@@]2(C)C2CC[C@@]3(C)C(c4ccoc4)OC(=O)C4OC43[C@]12C (some centres undefined)	inactive	inactive	-20.5% (inactive)	-7.63	-27.3	–	2.51 µM (active)	inactive
COC(=O)CC1C2(C)CC34OC5(C)O[C@@]6(C7/C(=C(/O)C(C)C)C(=O)OC(c8ccoc8)[C@]7(C)C(OC(C)=O)C(OC(C)=O)[C@]6(O5)[C@@]13C)C(OC(C)=O)[C@]4(O)C2OC(=O)C(C)C (some centres undefined)	inactive	inactive	8.78% (inactive)	16.6	29.3	–	12.6 µM (active)	inactive
CC(=O)O[C@@]1(C(C)=O)CCC2C3C=C(C)C4=CC(=O)CCC4(C)C3CCC21C (some centres undefined)	inactive	inactive	3.94% (inactive)	7.28	12.7	–	inactive	–
Cc1cc(O)c2c(c1O)C(=O)c1c(O)cc(C)c(O)c1C2=O	inactive	inactive	6.96% (inactive)	-16.3	-8.79	–	inactive	–
CC(=O)OC1CC2C(C)(C)C(=O)C=C[C@]2(C)C2CC[C@@]3(C)C(c4ccoc4)OC(=O)C4O[C@@]43[C@]12C (some centres undefined)	inactive	inactive	-1.71% (inactive)	11.5	11.5	–	12.6 µM (active)	inactive
C=C1CCC(OC(C)=O)/C(C)=C/CC2[C@H]1CC2(C)C (some centres undefined)	inactive	inactive	1.96% (inactive)	2.53	5.33	–	31.6 µM (active)	inactive
COC(=O)[C@]1(C)CCC[C@]2(C)c3ccc(C(C)C)cc3C(=O)CC12 (some centres undefined)	inactive	inactive	1.78% (inactive)	15.8	18.5	–	25.1 µM (active)	inactive
COc1ccc2c(c1)OCC(Cc1ccc(O)c(OC)c1)C2=O (centres undefined)	inactive	inactive	13.3% (inactive)	8.4	29.2	–	2 µM (active)	inactive
C/C=C(/C)C(=O)OC1C(OC(C)=O)[C@@]2(CO)C(O)C[C@@]3(C)C(=CCC4[C@@]5(C)CCC(OC6OC(C(=O)O)[C@@H](O[C@@H]7OC(CO)C(O)C(O)C7O)C(O)[C@H]6O[C@@H]6OC(CO)C(O)C(O)C6O)[C@](C)(CO)C5CC[C@@]43C)C2CC1(C)C (some centres undefined)	inactive	inactive	9.44% (inactive)	18	28.7	–	inactive	–
CC(=O)OC1CC2C(C)(C)C(O)CC[C@@]2(C)C2CC[C@@]3(C)C(c4ccoc4)OC(=O)C4O[C@@]43[C@]12C (some centres undefined)	inactive	inactive	-1.7% (inactive)	-2.48	-4.24	–	2.51 µM (active)	inactive
COc1ccccc1-c1cc(=O)c2cccc(OC)c2o1	inactive	inactive	6.98% (inactive)	13.5	23.2	–	20 µM (active)	inactive
C=CCCCCCCCCCCCC(O)CC(O)CO (centres undefined) (tested in a mixture with another compound)	inactive	inactive	11.1% (inactive)	1.75	15.4	–	inactive	–
COc1ccc(C(C)C(=O)c2ccc(O)cc2O)cc1 (centres undefined)	inactive	inactive	0.578% (inactive)	-18.6	-16.9	–	3.98 µM (active)	inactive
CC(=O)OC1CC2C(C)(C)C(=O)CC[C@]2(C)C2CC[C@@]3(C)C(c4ccoc4)OC(=O)C4OC43[C@]12C (some centres undefined)	inactive	inactive	5.91% (inactive)	22.7	27.2	–	3.98 µM (active)	inactive
CC(C)CCCC(C)C1CCC2C3=CC[C@@H]4CC(O)CC[C@@]4(C)C3CC[C@]21C (some centres undefined)	inactive	inactive	-3.72% (inactive)	6.46	4.39	–	inactive	–
CC1=CCc2c(cc3oc(C)cc(=O)c3c2O)OC1	inactive	inactive	15.7% (inactive)	14.5	19.5	–	25.1 µM (active)	inactive
C=C1C2=CC(=O)OC(c3ccoc3)[C@]2(C)CCC1[C@]1(C)C=CC(=O)C(C)(C)C1CC(=O)OC (some centres undefined)	inactive	inactive	-2.8% (inactive)	12.4	11.5	–	3.98 µM (active)	inactive
